Experimental data reported in PubChem BioAssay AID696 (Sanford-Burnham Center for Chemical Genomics, 2007).
About 1,200 (1.2%) of roughly 96,000 compounds were called active. Many of the other results were omitted from the sample, so actives are more common in it than they were. Values without a mark were called inactive. Rule as the data show it: active = activation fold above about 2; inactive = the rest.

Biological target: Alkaline phosphatase, placental type (Homo sapiens) (UniProt P05187)
Assay: activation of human placental alkaline phosphatase – biochemical, luminescence, HTS (AID 696)
Details: purified PLAP enzyme, luminescent substrate read-out; at 20 µM; active compounds read high

Sequence of Alkaline phosphatase, placental type (Homo sapiens) (P05187 whole entry, looked up): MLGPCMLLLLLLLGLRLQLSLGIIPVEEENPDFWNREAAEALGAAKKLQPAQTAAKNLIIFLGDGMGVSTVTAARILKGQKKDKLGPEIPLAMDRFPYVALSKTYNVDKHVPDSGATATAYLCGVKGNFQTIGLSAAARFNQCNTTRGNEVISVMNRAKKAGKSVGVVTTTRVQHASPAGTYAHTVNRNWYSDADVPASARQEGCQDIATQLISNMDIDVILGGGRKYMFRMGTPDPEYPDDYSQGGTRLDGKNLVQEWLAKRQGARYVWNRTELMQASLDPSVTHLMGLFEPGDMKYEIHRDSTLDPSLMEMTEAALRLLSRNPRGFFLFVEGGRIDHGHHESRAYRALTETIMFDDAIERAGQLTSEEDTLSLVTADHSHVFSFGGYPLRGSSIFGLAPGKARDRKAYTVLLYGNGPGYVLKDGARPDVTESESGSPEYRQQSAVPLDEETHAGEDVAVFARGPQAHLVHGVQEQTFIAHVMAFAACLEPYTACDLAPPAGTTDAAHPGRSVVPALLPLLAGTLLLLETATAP

Row | SMILES | activation fold
1 | Nc1ccc(C(=O)N/N=C2/CN3CCC2CC3)cc1 | 0.9
2 | CCOC(=O)c1c(N)n(CCN2CCOCC2)c2nc3ccccc3nc12 | 1.1
3 | CCOC(=O)c1c(N)n(Cc2ccccc2)c2nc3ccccc3nc12 | 0.9
4 | COc1cc(Cn2c(N)c(C(=O)NCc3ccco3)c3nc4ccccc4nc32)cc(OC)c1OC | 2.1 (active)
5 | CCOc1ccc(C2SCC(=O)Nc3c2c(C)nn3C2CCOC(C)(C)C2)cc1 (stereo not given) | 1.5
